The values that follow come from PubChem BioAssay (NCI).

Some test systems named below: NCI-H23 lung; NCI-H226 lung; NCI-H322M lung; HOP-62 NSCLC; NCI-H460 lung; HOP-92 NSCLC; NCI-H522 lung; A549/ATCC NSCLC; 786-0 renal; COLO 205 colon; DU-145 prostate; K-562 leukemia; MALME-3M melanoma; MDA-MB-231 breast; RXF 393 renal; SF-268 CNS; SF-295 CNS; SF-539 CNS; UACC-257 melanoma; M14 melanoma.
Common to all, as to assay: NCI-60 one-dose screen, 48 h (100 = growth as untreated, 0 = no growth, -100 = all killed)
What all share (settings): 10 µM unless noted

The structures appear in SMILES notation. About 83,000 compounds went through this panel and 20% of them were active in at least one assay; those are over-represented in the sample as a whole.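 The test compound was applied at a single concentration to cells in 96-well plates for 48 hours, and percent growth was recorded.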 A number with no mark means an inactive call. Activity calls are given as the source filed them. The calls were made as follows: active = growth percent below 10; inactive = the rest.

For the compound `COc1ccc2[nH]c(=O)c(CSc3ccccc3Nc3nccc(-c4ccc(C(F)(F)F)cc4)n3)cc2c1`, the growth in the experiment on NCI-H23 lung was 30.7%; with NCI-H226 lung, 18.7%; with NCI-H322M lung it was 67.4%; with HOP-62 NSCLC it was 53.6%; with NCI-H460 lung, 17.4%; in the experiment on HOP-92 NSCLC it was 26.7%. Further, the growth in the experiment on NCI-H522 lung was 0.553% (active); in the experiment on A549/ATCC NSCLC, 18.5%; with 786-0 renal it was -4.97% (active); in the experiment with COLO 205 colon it was 27.8%; in the experiment with DU-145 prostate, 27.3%; in the experiment with K-562 leukemia it was 19.5%. In addition, the growth with MALME-3M melanoma is 47.4%; with MDA-MB-231 breast, 31.6%; with RXF 393 renal, -41.2% (active); with SF-268 CNS it was 19.5%; with SF-295 CNS, 5.31% (active); in the experiment on SF-539 CNS, 0.901% (active). Further, the figures for the growth in the experiment with UACC-257 melanoma and with M14 melanoma were 50.3% and 52.3%, respectively.
For the compound `O=C(Nc1ccc(F)cc1)Nc1nc2ccc([N+](=O)[O-])cc2s1`, the growth with NCI-H23 lung was -11.8% (active); in the experiment on NCI-H226 lung it was 1.42% (active); with NCI-H322M lung, 7.52% (active); in the experiment with HOP-62 NSCLC, -0.8% (active); in the experiment with NCI-H460 lung, -3.01% (active); in the experiment on HOP-92 NSCLC, -3.56% (active). For the same compound, the growth in the experiment on NCI-H522 lung was -23.7% (active); in the experiment with A549/ATCC NSCLC, 6.83% (active); in the experiment with 786-0 renal, 1.6% (active); in the experiment on COLO 205 colon, -77.5% (active); in the experiment with DU-145 prostate it was 24.2%; in the experiment with K-562 leukemia, 6.19% (active). Further, the growth was -17.9% (active) in the experiment with MALME-3M melanoma; -2.3% (active) in the experiment on MDA-MB-231 breast; -14.9% (active) with RXF 393 renal; 18% in the experiment on SF-268 CNS; -46% (active) in the experiment with SF-295 CNS; 7.13% (active) in the experiment with SF-539 CNS. Further, the growth was -12.8% (active) in the experiment on UACC-257 melanoma and -3.58% (active) with M14 melanoma.
For `O=C1c2cccc3c(N4CCN(Cc5ccccc5)CC4)ccc(c23)C(=O)N1c1cccc(-c2nn(-c3ccccc3)cc2-c2nc3ccccc3s2)c1`, the growth was 96% in the experiment on NCI-H23 lung; 82% in the experiment on NCI-H226 lung; 101% in the experiment with NCI-H322M lung; 123% in the experiment on HOP-62 NSCLC; 110% in the experiment with NCI-H460 lung; 105% in the experiment on HOP-92 NSCLC. For the same compound, the growth is 104% in the experiment with NCI-H522 lung; 113% in the experiment with A549/ATCC NSCLC; 101% in the experiment with 786-0 renal; 119% in the experiment with COLO 205 colon; 119% with DU-145 prostate; 97.4% in the experiment on K-562 leukemia. In addition, the growth was 98.5% with MALME-3M melanoma; 105% in the experiment with MDA-MB-231 breast; 99.8% with RXF 393 renal; 108% in the experiment with SF-268 CNS; 107% with SF-295 CNS; 97% in the experiment with SF-539 CNS. The growth in the experiment with UACC-257 melanoma is 124%; with M14 melanoma, 97.8%.
In the case of `COc1ccc2ccccc2c1/C=C1\SC(=Nc2ccc(O)cc2)NC1=O`, the growth with NCI-H23 lung was 19.3%; in the experiment on NCI-H226 lung, -5.11% (active); in the experiment with NCI-H322M lung it was 32.7%; with HOP-62 NSCLC it was 23.8%; in the experiment with NCI-H460 lung, 11.1%; with HOP-92 NSCLC, 18.3%. Moreover, the growth is -24% (active) in the experiment on NCI-H522 lung; 11.5% with A549/ATCC NSCLC; 17.7% with 786-0 renal; -22.2% (active) in the experiment with COLO 205 colon; 35.2% with DU-145 prostate; 7.49% (active) in the experiment on K-562 leukemia. In addition, the growth is 30.1% in the experiment with MALME-3M melanoma; 15.1% in the experiment with MDA-MB-231 breast; -1.11% (active) in the experiment on RXF 393 renal; 37.9% with SF-268 CNS; 10.7% in the experiment on SF-295 CNS; -21.7% (active) with SF-539 CNS. Further, the values for the growth in the experiment with UACC-257 melanoma and in the experiment with M14 melanoma were 37.8% and 6.7% (active), respectively.
For `COc1ccc(-n2c(NC(=O)N3CCN(C)CC3)c(C#N)c3ccccc32)cc1`, the growth with NCI-H23 lung is 33.8%; in the experiment with NCI-H226 lung it was 11.4%; in the experiment on NCI-H322M lung, 90.2%; in the experiment with HOP-62 NSCLC it was 30.5%; with NCI-H460 lung, 30.7%; in the experiment with HOP-92 NSCLC it was 44%. Further, the growth with NCI-H522 lung was 61.1%; in the experiment on A549/ATCC NSCLC, 45.3%; with 786-0 renal, 44.2%; with COLO 205 colon it was 65.5%; in the experiment with DU-145 prostate, 41.2%; with K-562 leukemia it was 58.6%. In addition, the growth is 38.5% in the experiment on MALME-3M melanoma; 29.6% with MDA-MB-231 breast; -9.29% (active) in the experiment on RXF 393 renal; 29.1% in the experiment on SF-268 CNS; 47.1% in the experiment on SF-295 CNS; 14.3% in the experiment with SF-539 CNS. Moreover, the growth is 60.3% in the experiment with UACC-257 melanoma and 54.4% with M14 melanoma.
Regarding `COc1cccc(-c2ccc(/C=N/NC(=O)c3[nH]c4ccc(Br)cc4c3-c3ccccc3)s2)c1`, the growth in the experiment on NCI-H23 lung was -41.9% (active); with NCI-H226 lung it was -1.63% (active); in the experiment on NCI-H322M lung, 49.1%; with HOP-62 NSCLC, 14.6%; with NCI-H460 lung, -15.4% (active); with HOP-92 NSCLC, 43.1%. For the same compound, the growth is -65.4% (active) with NCI-H522 lung; 10.7% in the experiment with A549/ATCC NSCLC; -12.2% (active) in the experiment on 786-0 renal; -28.7% (active) with COLO 205 colon; 2.3% (active) with DU-145 prostate; 15.7% with K-562 leukemia. Also, the growth in the experiment on MALME-3M melanoma is 33.1%; in the experiment on MDA-MB-231 breast, -20.5% (active); in the experiment on RXF 393 renal, -63% (active); in the experiment with SF-268 CNS, -9.89% (active); in the experiment with SF-295 CNS, -46.2% (active); in the experiment with SF-539 CNS, -83.9% (active). Also, the growth in the experiment on UACC-257 melanoma is 45.7%; in the experiment with M14 melanoma, -4.68% (active).
For the compound `Cc1cn(-c2cc(NC(=O)c3ccc(C)c(-n4cc(-c5cnc6cccnn56)nn4)c3)cc(C(F)(F)F)c2)cn1`, the growth in the experiment on NCI-H23 lung is 56.9%; in the experiment on NCI-H226 lung, 68.8%; with NCI-H322M lung, 106%; with HOP-62 NSCLC, 80.5%; in the experiment on NCI-H460 lung, 102%; with HOP-92 NSCLC, 53.9%. Moreover, the growth in the experiment with NCI-H522 lung was 81.4%; in the experiment on A549/ATCC NSCLC it was 94.3%; with 786-0 renal, 95.4%; in the experiment on COLO 205 colon, 31%; in the experiment on DU-145 prostate it was 105%; in the experiment with K-562 leukemia it was 4.65% (active). Moreover, the growth in the experiment with MALME-3M melanoma was -12.3% (active); with MDA-MB-231 breast it was 24.7%; with RXF 393 renal, 98.1%; in the experiment with SF-268 CNS, 112%; in the experiment on SF-295 CNS, 93.8%; in the experiment with SF-539 CNS, 77.7%. Besides, the results for the growth in the experiment with UACC-257 melanoma and in the experiment on M14 melanoma were 22.4% and 21.5%, respectively.
In the case of `O=C(N/N=C/c1c[nH]c2ccccc12)Nc1ccc(F)c(Cl)c1`, the growth was 28.8% with NCI-H23 lung; 65.6% in the experiment on NCI-H226 lung; 85.8% in the experiment on NCI-H322M lung; 53.8% with HOP-62 NSCLC; 23% in the experiment on NCI-H460 lung; 39.9% with HOP-92 NSCLC. Also, the growth in the experiment with NCI-H522 lung was -29.1% (active); with A549/ATCC NSCLC, 39.4%; in the experiment on 786-0 renal, 33.9%; with COLO 205 colon, 33.7%; with DU-145 prostate, 61.5%; in the experiment with K-562 leukemia, 15.4%. In addition, the growth in the experiment on MALME-3M melanoma was 56.3%; in the experiment on MDA-MB-231 breast, 61.3%; in the experiment on RXF 393 renal, 18.3%; with SF-268 CNS, 39.7%; in the experiment on SF-295 CNS it was 13.8%; in the experiment on SF-539 CNS, 27.3%. Besides, the growth is 60.9% in the experiment with UACC-257 melanoma and 33.7% in the experiment on M14 melanoma.
